Source: PubChem BioAssay AID1159580 (chemical genetic matrix, 2015)
Out of some 5,500 compounds screened, about 2,000 (36%) were called active. Another 18% or so got no clear call; they are omitted. No stated cut-off is given here; in the data, active means normalized growth mostly below about 0.91 (no sharp cut-off); inconclusive means no clear call, values can overlap the other calls; inactive means mostly above about 0.92. This is one part of the list.

Experiment: chemical genetic growth profiling, strain panel (AID 1159580);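 further: tested at 20 µM; growth read once vehicle control cultures reached saturation at 30 °C; 1 = growth at the plate median or of vehicle wells; lower values mean less growth of the strain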
Conditions: S. cerevisiae deletion strains, growth OD

Measured: normalized growth

CC(=O)NNC(=O)N1Cc2ccccc2Oc2ccc(Cl)cc21
inactive: locus YAL013W, strain DEP1, hits give low values 1.04 | locus YAL040C, strain CLN3, hits give low values 1 | locus YCL061C, strain MRC1 (second series), hits give low values 1.02 | locus YDR150W, strain NUM1, hits give low values 1.02 | locus YDR363W, strain ESC2, hits give low values 1.03 | locus YER002W, strain NOP16, hits give low values 1 | locus YMR307W, strain GAS1, hits give low values 0.997 | locus YNL153C, strain GIM3, hits give low values 1.02 | locus YNL175C, strain NOP13, hits give low values 0.989 | locus YNL197C, strain WHI3, hits give low values 1.01 | locus YNL224C, strain SQS1, hits give low values 0.984 | locus YNL322C, strain KRE1, hits give low values 1.03 | locus YOR083W, strain WHI5 (second series), hits give low values 1.01 | locus YPL055C, strain LGE1, hits give low values 1.04 | locus YPL241C, strain CIN2, hits give low values 1
